Reference: PubChem BioAssay (NCI)
This is part of a sample that, as a whole, favours compounds with a hit. Of some 83,000 tested, about 20% had one in any assay.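 Treatment: one concentration, 48 hours, 96-well format. Scoring: percent growth, with anything below 10 considered active.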 A number with no mark means an inactive call. Calls of active or inactive are those of the source.

Key:
Experiment in all cases: NCI-60 one-dose screen, 48 h (100 = growth as untreated, 0 = no growth, -100 = all killed)
Conditions in all cases: 10 µM unless noted
NCI-H23 lung = system: NCI-H23 lung
NCI-H226 lung = system: NCI-H226 lung
NCI-H322M lung = system: NCI-H322M lung
HOP-62 NSCLC = system: HOP-62 NSCLC
NCI-H460 lung = system: NCI-H460 lung
HOP-92 NSCLC = system: HOP-92 NSCLC
NCI-H522 lung = system: NCI-H522 lung
A549/ATCC NSCLC = system: A549/ATCC NSCLC
786-0 renal = system: 786-0 renal
COLO 205 colon = system: COLO 205 colon
DU-145 prostate = system: DU-145 prostate
K-562 leukemia = system: K-562 leukemia
MALME-3M melanoma = system: MALME-3M melanoma
MDA-MB-231 breast = system: MDA-MB-231 breast
RXF 393 renal = system: RXF 393 renal
SF-268 CNS = system: SF-268 CNS
SF-295 CNS = system: SF-295 CNS
SF-539 CNS = system: SF-539 CNS
UACC-257 melanoma = system: UACC-257 melanoma
M14 melanoma = system: M14 melanoma

C#CC#CC#CC#CC#CC#CC#CC#CC[C@H]1OC[C@@H](COC(=O)O[C@@H](C(=O)O[C@H]2C[C@@]3(O)[C@@H](OC(=O)c4ccccc4)[C@@H]4[C@]5(OC(C)=O)CO[C@@H]5C[C@H](O)[C@@]4(C)C(=O)[C@H](OC(C)=O)C(=C2C)C3(C)C)[C@@H](NC(=O)c2ccccc2)c2ccccc2)O1
growth (NCI-H23 lung): 48%
growth (NCI-H226 lung): 56.2%
growth (NCI-H322M lung): 54.6%
growth (HOP-62 NSCLC): 74.4%
growth (NCI-H460 lung): 19.2%
growth (HOP-92 NSCLC): 79.3%
growth (NCI-H522 lung): 71.4%
growth (A549/ATCC NSCLC): 52.4%
growth (786-0 renal): 83.3%
growth (COLO 205 colon): 29.4%
growth (DU-145 prostate): 41.1%
growth (K-562 leukemia): 22.7%
growth (MALME-3M melanoma): 62.5%
growth (MDA-MB-231 breast): 66%
growth (RXF 393 renal): 50.7%
growth (SF-268 CNS): 65.9%
growth (SF-295 CNS): 43.5%
growth (SF-539 CNS): 54.1%
growth (UACC-257 melanoma): 64.6%
growth (M14 melanoma): 25.3%

CC1=CCC[C@@H]2C1(C)CC[C@H](C)[C@@]2(C)CC1=CC(=O)C(SC(C)(C)C)=CC1=O (stereo not given in full)
growth (NCI-H23 lung): 81.2%
growth (NCI-H226 lung): 84.7%
growth (NCI-H322M lung): 87.6%
growth (HOP-62 NSCLC): 97.8%
growth (NCI-H460 lung): 83.5%
growth (HOP-92 NSCLC): 75.2%
growth (NCI-H522 lung): 62.9%
growth (A549/ATCC NSCLC): 73.3%
growth (786-0 renal): 82.4%
growth (COLO 205 colon): 100%
growth (DU-145 prostate): 77.6%
growth (K-562 leukemia): 57.8%
growth (MALME-3M melanoma): 82.3%
growth (MDA-MB-231 breast): 78.3%
growth (RXF 393 renal): 74.5%
growth (SF-268 CNS): 85.3%
growth (SF-295 CNS): 85.1%
growth (SF-539 CNS): 89.9%
growth (UACC-257 melanoma): 90.3%
growth (M14 melanoma): 88.9%

CN(C)c1ccc(/C=C2/C=C(c3ccccc3)OC2=O)cc1
growth (NCI-H23 lung): 95.4%
growth (NCI-H226 lung): 105%
growth (NCI-H322M lung): 96.9%
growth (HOP-62 NSCLC): 96.3%
growth (NCI-H460 lung): 103%
growth (HOP-92 NSCLC): 98.2%
growth (NCI-H522 lung): 55.7%
growth (A549/ATCC NSCLC): 96.4%
growth (786-0 renal): 100%
growth (COLO 205 colon): 99.3%
growth (DU-145 prostate): 101%
growth (K-562 leukemia): 46.9%
growth (MALME-3M melanoma): 96.2%
growth (MDA-MB-231 breast): 109%
growth (RXF 393 renal): 89.5%
growth (SF-268 CNS): 101%
growth (SF-295 CNS): 79.4%
growth (SF-539 CNS): 102%
growth (UACC-257 melanoma): 89.2%
growth (M14 melanoma): 86.1%

CN1CCN(c2ccc3c(c2)nc(NNC(=O)c2cnccn2)c2cccn23)CC1
growth (NCI-H23 lung): 34.1%
growth (NCI-H226 lung): 38%
growth (NCI-H322M lung): 21.5%
growth (HOP-62 NSCLC): 25.1%
growth (NCI-H460 lung): 9.73% (active)
growth (HOP-92 NSCLC): 65.5%
growth (NCI-H522 lung): 15.7%
growth (A549/ATCC NSCLC): 21.9%
growth (786-0 renal): 17.6%
growth (COLO 205 colon): 3.54% (active)
growth (DU-145 prostate): 27.3%
growth (K-562 leukemia): 14.5%
growth (MALME-3M melanoma): 36.9%
growth (MDA-MB-231 breast): 34.1%
growth (RXF 393 renal): 48.6%
growth (SF-268 CNS): 25.9%
growth (SF-295 CNS): 10.4%
growth (SF-539 CNS): 15.2%
growth (UACC-257 melanoma): 46.6%
growth (M14 melanoma): 18.2%

O=C1/C=C/[C@@H](O)[C@@H]2C[C@@H](O)C[C@H]2/C=C/CCC[C@H](CCOCc2ccccc2)O1
growth (NCI-H23 lung): 7.5% (active)
growth (NCI-H226 lung): -32.3% (active)
growth (NCI-H322M lung): 31%
growth (HOP-62 NSCLC): 30.9%
growth (NCI-H460 lung): 16.2%
growth (HOP-92 NSCLC): -16% (active)
growth (NCI-H522 lung): -38.8% (active)
growth (A549/ATCC NSCLC): 14.5%
growth (786-0 renal): -51% (active)
growth (COLO 205 colon): -74.5% (active)
growth (DU-145 prostate): 12.6%
growth (K-562 leukemia): 10.2%
growth (MALME-3M melanoma): -24.6% (active)
growth (MDA-MB-231 breast): -71.5% (active)
growth (RXF 393 renal): -2.06% (active)
growth (SF-268 CNS): 13.1%
growth (SF-295 CNS): -18.3% (active)
growth (SF-539 CNS): 26.2%
growth (UACC-257 melanoma): 20.4%
growth (M14 melanoma): 9.22% (active)

COC(=O)c1nc(-c2ccccc2)oc1S(=O)(=O)N1CCC(C(N)=O)CC1
growth (NCI-H23 lung): 90.4%
growth (NCI-H226 lung): 85.2%
growth (NCI-H322M lung): 93.6%
growth (HOP-62 NSCLC): 104%
growth (NCI-H460 lung): 102%
growth (HOP-92 NSCLC): 23.7%
growth (NCI-H522 lung): 0.81% (active)
growth (A549/ATCC NSCLC): 98.8%
growth (786-0 renal): 51.9%
growth (COLO 205 colon): 20.6%
growth (DU-145 prostate): 55.1%
growth (K-562 leukemia): 14.8%
growth (MALME-3M melanoma): 46.1%
growth (MDA-MB-231 breast): 76%
growth (RXF 393 renal): 47.4%
growth (SF-268 CNS): 85.9%
growth (SF-295 CNS): 107%
growth (SF-539 CNS): 63.2%
growth (UACC-257 melanoma): 69.2%
growth (M14 melanoma): 48.1%

CCOC(=O)c1n[nH]n2c1nc(=O)c1cnn(C)c12
growth (NCI-H23 lung): 96.5%
growth (NCI-H226 lung): 98.1%
growth (NCI-H322M lung): 99.4%
growth (HOP-62 NSCLC): 103%
growth (NCI-H460 lung): 103%
growth (HOP-92 NSCLC): 103%
growth (NCI-H522 lung): 91%
growth (A549/ATCC NSCLC): 86.7%
growth (786-0 renal): 106%
growth (COLO 205 colon): 111%
growth (DU-145 prostate): 98.5%
growth (K-562 leukemia): 93%
growth (MALME-3M melanoma): 101%
growth (MDA-MB-231 breast): 113%
growth (RXF 393 renal): 109%
growth (SF-268 CNS): 96.1%
growth (SF-295 CNS): 108%
growth (SF-539 CNS): 103%
growth (UACC-257 melanoma): 86.4%
growth (M14 melanoma): 102%
